Laboratory results reported in ChEMBL document CHEMBL1961873, “Compounds: GSK PKIS; Assays: Nanosyn kinase panel” (2012).

Assays:
[1] = target: T1, Serine/threonine-protein kinase Nek9 (Homo sapiens) (UniProt Q8TD19); conditions: at 1 µM;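 note: each value is a mean percent inhibition of NEK9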
T1 sequence (whole entry): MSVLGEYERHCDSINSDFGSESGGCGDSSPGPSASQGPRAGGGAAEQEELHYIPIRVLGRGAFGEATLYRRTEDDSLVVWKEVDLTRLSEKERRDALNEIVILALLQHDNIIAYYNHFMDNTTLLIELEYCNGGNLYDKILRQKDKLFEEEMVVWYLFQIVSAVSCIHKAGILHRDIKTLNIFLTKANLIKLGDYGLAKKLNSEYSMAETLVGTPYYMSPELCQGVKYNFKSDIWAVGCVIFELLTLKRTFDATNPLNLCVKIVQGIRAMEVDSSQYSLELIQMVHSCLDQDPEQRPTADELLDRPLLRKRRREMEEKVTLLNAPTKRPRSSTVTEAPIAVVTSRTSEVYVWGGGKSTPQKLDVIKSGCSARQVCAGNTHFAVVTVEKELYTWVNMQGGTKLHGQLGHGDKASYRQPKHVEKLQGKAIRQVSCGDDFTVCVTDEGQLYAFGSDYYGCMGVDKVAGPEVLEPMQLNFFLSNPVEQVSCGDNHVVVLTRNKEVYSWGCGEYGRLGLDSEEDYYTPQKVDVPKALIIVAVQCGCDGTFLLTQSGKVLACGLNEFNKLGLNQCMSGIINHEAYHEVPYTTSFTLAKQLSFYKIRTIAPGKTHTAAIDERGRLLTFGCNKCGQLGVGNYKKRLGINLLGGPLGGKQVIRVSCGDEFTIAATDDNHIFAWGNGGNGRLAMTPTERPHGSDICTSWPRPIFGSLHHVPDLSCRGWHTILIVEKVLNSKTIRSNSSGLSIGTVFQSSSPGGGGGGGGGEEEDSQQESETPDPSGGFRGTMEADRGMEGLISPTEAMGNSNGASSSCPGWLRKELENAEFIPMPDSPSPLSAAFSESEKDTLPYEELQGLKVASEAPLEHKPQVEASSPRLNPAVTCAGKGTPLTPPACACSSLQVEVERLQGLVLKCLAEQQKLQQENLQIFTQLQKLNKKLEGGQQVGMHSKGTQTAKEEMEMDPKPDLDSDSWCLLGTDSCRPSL

[2] = target: Serine/threonine-protein kinase PLK1 (Homo sapiens) (UniProt P53350); conditions: at 0.1 µM
[3] = target: Serine/threonine-protein kinase PLK1 (Homo sapiens) (UniProt P53350); conditions: at 1 µM
[4] = target: T2, Dual specificity protein kinase TTK (Homo sapiens) (UniProt P33981); conditions: at 0.1 µM
T2 sequence (whole entry): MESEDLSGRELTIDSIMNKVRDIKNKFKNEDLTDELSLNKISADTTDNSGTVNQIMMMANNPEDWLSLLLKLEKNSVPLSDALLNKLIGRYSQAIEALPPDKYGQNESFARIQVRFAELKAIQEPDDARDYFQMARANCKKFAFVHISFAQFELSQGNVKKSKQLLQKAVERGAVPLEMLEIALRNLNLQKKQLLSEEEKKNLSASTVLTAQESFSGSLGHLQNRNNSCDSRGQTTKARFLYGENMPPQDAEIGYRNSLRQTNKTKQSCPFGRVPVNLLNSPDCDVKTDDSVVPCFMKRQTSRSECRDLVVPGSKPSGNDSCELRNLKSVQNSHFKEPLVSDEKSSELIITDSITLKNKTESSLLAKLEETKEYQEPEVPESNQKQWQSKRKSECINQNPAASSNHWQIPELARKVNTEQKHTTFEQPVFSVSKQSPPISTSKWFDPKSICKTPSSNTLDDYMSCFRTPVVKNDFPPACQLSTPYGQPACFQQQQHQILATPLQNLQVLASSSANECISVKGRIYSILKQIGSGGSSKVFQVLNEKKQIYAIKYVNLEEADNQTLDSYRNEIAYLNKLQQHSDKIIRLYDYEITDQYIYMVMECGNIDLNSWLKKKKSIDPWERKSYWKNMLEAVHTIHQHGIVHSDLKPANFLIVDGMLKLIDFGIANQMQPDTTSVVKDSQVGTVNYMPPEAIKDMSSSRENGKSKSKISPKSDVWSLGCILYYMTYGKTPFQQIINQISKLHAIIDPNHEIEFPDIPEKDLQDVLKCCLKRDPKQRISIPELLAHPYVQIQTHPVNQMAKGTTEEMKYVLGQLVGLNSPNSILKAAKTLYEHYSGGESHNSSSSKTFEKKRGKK

[5] = system: T3, Receptor-type tyrosine-protein kinase FLT3 (Homo sapiens), P36888 [D835Y]; conditions: at 1 µM
T3 sequence (whole entry): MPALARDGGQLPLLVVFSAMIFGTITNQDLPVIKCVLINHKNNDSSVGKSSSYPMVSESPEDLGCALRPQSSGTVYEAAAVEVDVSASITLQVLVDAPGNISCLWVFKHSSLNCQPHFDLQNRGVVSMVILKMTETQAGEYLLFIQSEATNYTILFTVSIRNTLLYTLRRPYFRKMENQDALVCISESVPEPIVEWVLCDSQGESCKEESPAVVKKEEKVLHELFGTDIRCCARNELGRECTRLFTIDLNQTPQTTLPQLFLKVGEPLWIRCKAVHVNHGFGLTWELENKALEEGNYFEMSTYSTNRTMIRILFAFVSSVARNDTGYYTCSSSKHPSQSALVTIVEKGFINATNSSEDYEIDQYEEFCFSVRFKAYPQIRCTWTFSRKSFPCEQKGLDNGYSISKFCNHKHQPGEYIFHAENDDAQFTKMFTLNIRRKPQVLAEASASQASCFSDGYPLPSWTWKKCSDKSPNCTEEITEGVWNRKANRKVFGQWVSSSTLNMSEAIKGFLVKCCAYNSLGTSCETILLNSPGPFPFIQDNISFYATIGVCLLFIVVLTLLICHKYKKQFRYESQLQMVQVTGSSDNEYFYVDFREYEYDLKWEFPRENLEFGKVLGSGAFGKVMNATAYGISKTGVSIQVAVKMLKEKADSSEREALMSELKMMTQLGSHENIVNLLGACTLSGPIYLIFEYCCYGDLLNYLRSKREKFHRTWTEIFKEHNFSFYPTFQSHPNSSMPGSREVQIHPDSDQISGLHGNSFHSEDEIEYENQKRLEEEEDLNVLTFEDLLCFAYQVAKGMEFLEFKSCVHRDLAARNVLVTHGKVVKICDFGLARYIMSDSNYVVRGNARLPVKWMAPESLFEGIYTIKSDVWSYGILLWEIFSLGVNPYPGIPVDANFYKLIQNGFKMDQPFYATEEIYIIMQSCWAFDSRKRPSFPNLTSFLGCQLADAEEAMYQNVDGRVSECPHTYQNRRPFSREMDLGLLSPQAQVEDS

[6] = target: Vascular endothelial growth factor receptor 3 (Homo sapiens) (UniProt P35916); conditions: at 0.1 µM
[7] = target: Vascular endothelial growth factor receptor 3 (Homo sapiens) (UniProt P35916); conditions: at 1 µM
[8] = target: Macrophage colony-stimulating factor 1 receptor (Homo sapiens) (UniProt P07333); conditions: at 0.1 µM
[9] = target: Macrophage colony-stimulating factor 1 receptor (Homo sapiens) (UniProt P07333); conditions: at 1 µM
[10] = target: Tyrosine-protein kinase Fyn (Homo sapiens) (UniProt P06241); conditions: at 0.1 µM
Sequence of Tyrosine-protein kinase Fyn (Homo sapiens) (P06241 2-537 limits assumed): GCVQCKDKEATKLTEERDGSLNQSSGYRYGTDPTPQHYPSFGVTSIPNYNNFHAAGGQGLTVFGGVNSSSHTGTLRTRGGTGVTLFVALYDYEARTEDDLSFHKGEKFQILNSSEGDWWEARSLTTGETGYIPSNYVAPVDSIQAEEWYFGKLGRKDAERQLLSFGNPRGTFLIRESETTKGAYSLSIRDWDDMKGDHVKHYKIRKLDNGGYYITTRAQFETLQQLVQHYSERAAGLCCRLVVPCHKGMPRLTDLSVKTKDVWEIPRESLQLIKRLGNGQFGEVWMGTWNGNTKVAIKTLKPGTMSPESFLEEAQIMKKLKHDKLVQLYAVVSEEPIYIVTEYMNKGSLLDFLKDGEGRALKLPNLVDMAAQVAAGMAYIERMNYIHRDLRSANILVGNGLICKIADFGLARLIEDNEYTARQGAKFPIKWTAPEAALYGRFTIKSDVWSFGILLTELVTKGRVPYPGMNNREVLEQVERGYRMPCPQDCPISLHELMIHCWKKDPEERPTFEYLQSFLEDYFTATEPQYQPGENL

Sequence of Vascular endothelial growth factor receptor 3 (Homo sapiens) (P35916 whole entry): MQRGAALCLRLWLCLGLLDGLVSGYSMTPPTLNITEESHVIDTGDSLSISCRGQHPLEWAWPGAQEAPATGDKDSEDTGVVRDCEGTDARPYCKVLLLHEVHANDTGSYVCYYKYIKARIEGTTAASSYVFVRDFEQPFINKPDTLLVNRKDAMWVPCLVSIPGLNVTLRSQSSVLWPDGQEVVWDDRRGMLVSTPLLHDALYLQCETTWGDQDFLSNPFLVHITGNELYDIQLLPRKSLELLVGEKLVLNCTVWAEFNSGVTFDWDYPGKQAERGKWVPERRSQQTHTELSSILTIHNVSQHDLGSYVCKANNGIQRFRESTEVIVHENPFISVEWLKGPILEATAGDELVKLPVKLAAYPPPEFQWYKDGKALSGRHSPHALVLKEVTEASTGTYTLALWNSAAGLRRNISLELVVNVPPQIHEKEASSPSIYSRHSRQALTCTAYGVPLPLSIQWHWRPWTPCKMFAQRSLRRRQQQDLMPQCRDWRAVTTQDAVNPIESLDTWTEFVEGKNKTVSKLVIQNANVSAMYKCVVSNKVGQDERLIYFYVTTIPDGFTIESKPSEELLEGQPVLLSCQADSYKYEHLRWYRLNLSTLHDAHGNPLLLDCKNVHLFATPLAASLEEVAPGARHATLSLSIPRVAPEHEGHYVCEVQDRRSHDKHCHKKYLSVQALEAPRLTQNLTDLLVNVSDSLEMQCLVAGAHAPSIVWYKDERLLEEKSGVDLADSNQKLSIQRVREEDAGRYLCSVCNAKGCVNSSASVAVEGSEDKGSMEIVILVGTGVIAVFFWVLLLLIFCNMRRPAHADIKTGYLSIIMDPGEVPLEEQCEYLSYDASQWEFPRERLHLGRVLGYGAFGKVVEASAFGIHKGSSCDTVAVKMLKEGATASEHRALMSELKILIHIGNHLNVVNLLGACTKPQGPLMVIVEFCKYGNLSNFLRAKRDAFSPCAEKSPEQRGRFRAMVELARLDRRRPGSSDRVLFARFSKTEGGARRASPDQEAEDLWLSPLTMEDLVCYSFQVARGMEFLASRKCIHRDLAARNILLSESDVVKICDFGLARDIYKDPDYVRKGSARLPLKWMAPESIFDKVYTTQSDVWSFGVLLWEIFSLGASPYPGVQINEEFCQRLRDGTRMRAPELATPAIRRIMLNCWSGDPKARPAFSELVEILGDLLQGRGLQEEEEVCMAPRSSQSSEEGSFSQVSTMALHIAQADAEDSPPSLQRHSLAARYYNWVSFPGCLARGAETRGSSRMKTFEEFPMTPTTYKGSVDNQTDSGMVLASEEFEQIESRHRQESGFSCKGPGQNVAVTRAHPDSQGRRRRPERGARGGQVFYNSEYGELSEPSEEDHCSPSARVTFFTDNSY
Sequence of Serine/threonine-protein kinase PLK1 (Homo sapiens) (P53350 whole entry): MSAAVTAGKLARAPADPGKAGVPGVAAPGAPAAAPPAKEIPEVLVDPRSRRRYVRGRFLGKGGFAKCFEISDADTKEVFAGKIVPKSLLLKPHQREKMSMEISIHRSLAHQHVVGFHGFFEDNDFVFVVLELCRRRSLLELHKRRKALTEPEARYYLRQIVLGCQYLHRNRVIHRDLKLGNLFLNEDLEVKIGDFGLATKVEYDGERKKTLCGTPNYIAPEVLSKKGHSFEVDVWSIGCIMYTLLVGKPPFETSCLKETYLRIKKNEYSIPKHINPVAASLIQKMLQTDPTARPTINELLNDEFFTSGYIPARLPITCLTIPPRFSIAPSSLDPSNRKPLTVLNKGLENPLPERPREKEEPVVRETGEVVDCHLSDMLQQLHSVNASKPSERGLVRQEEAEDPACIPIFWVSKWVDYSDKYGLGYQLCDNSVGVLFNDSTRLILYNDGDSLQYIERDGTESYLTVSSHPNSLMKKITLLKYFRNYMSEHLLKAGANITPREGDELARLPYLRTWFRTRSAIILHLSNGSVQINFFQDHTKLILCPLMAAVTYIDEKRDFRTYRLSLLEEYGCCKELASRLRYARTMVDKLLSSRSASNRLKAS
Sequence of Macrophage colony-stimulating factor 1 receptor (Homo sapiens) (P07333 whole entry): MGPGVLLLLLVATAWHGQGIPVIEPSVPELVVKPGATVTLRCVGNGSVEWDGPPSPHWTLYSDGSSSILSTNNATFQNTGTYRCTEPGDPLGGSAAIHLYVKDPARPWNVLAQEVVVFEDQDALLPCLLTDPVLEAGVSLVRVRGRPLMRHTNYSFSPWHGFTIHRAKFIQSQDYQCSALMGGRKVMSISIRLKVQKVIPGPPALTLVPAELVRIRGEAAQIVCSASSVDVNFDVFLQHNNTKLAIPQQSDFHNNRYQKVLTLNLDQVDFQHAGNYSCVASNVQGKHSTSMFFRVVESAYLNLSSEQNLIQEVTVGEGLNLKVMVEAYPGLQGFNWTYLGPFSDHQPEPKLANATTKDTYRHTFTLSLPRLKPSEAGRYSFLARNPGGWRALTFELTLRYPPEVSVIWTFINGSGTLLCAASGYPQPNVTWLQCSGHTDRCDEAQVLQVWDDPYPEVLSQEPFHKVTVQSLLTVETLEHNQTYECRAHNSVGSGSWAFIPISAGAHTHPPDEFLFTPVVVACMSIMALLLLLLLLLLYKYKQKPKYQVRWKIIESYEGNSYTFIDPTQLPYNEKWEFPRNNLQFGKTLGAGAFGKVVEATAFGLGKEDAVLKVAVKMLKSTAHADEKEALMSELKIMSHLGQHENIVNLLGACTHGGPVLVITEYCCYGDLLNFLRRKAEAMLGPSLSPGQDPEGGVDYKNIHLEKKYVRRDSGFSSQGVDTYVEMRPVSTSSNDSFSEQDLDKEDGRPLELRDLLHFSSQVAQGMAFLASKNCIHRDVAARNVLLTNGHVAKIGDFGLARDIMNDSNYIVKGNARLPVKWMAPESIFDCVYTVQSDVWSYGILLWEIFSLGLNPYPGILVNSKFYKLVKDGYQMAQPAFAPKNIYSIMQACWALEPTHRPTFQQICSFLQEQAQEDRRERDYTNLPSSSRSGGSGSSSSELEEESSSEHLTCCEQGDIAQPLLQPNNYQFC

COc1cc(N2CCN(C(C)C)CC2)ccc1Nc1nc(Nc2cccc3ncccc23)c2cc[nH]c2n1
inhibition [1]: -1.45%
inhibition [2]: -0.26%
inhibition [3]: 0.8%
inhibition [4]: 52.1%
inhibition [5]: 1.87%
inhibition [6]: 0.19%
inhibition [7]: 0.22%
inhibition [8]: 1.9%
inhibition [9]: 3.33%
inhibition [10]: 2.06%

CCn1c(-c2nonc2N)nc2cncc(C(=O)NCCNC)c21
inhibition [1]: 11.9%
inhibition [2]: 6.23%
inhibition [3]: 5.87%
inhibition [4]: 9.43%
inhibition [5]: 3.12%
inhibition [6]: 1.03%
inhibition [7]: 3.05%
inhibition [8]: -0.11%
inhibition [9]: 3.41%
inhibition [10]: 2.35%

COc1ccccc1-c1cc(/C=C2\C(=O)Nc3ncc(Br)cc32)cc(Br)c1O
inhibition [1]: 3.53%
inhibition [2]: 4.19%
inhibition [3]: 9.04%
inhibition [4]: 12.7%
inhibition [5]: 4.73%
inhibition [6]: 1.8%
inhibition [7]: 4.28%
inhibition [8]: 3.88%
inhibition [9]: 7.16%
inhibition [10]: 5.35%

CNC(=O)c1sc(-n2cnc3cc(OC)c(OC)cc32)cc1OCc1ccccc1C(F)(F)F
inhibition [1]: 9.14%
inhibition [2]: 4.65%
inhibition [3]: 17.8%
inhibition [4]: 4.81%
inhibition [5]: -2.47%
inhibition [6]: 3.76%
inhibition [7]: 6.76%
inhibition [8]: -2.22%
inhibition [9]: 7.07%
inhibition [10]: 2.51%

Cc1c2ccc(N(C)c3ccnc(Nc4cccc(S(N)(=O)=O)c4)n3)cc2nn1C
inhibition [1]: 6.19%
inhibition [2]: 3.29%
inhibition [3]: 3.99%
inhibition [4]: 8.91%
inhibition [5]: 13.8%
inhibition [6]: 58.8%
inhibition [7]: 93.8%
inhibition [8]: 78.4%
inhibition [9]: 91.7%
inhibition [10]: 13.8%

COc1ccc2ncn(-c3cc(O[C@H](C)c4ccccc4C(F)(F)F)c(C(N)=O)s3)c2c1
inhibition [1]: 83.6%
inhibition [2]: 97%
inhibition [3]: 99.2%
inhibition [4]: 0.16%
inhibition [5]: 2.3%
inhibition [6]: 1.9%
inhibition [7]: 15%
inhibition [8]: -0.05%
inhibition [9]: 5.84%
inhibition [10]: 0.53%

NS(=O)(=O)c1ccc(N/N=C2\C(=O)Nc3cccc(CCc4ccncc4)c32)cc1
inhibition [1]: -6.07%
inhibition [2]: -0.07%
inhibition [3]: 1.59%
inhibition [4]: 20.8%
inhibition [5]: 64%
inhibition [6]: 30.1%
inhibition [7]: 47.9%
inhibition [8]: 39.9%
inhibition [9]: 46.2%
inhibition [10]: 2.64%

CS(=O)(=O)Nc1ccc(-c2ccc3c(NC(=O)C4CC4)n[nH]c3c2)cc1
inhibition [1]: -0.22%
inhibition [2]: 4.12%
inhibition [3]: 4.87%
inhibition [4]: 7.49%
inhibition [5]: 3.86%
inhibition [6]: -0.12%
inhibition [7]: 2.39%
inhibition [8]: 1.7%
inhibition [9]: 3.16%
inhibition [10]: 0.67%
